Results filed as inconclusive are left out. A number with no mark means an inactive call. Calls of active or inactive are those of the source. The call rests on the fitted dose curve.

The assay can be described thus: qHTS for Inhibitors of the Functional Ribonucleoprotein Complex (vRNP) of Lassa (LASV) Arenavirus: Viability assay - alamar blue signal for LASV Confirmatory Screen. Particulars: LASV vRNP counter-screen cells; series mostly up to 53.9 µM. For orientation: qHTS replaces the single test concentration by a dilution series.
In the case of `CN(C)c1ccc(O)c2c1C[C@H]1C[C@H]3[C@H](N(C)C)C(=O)C(C(N)=O)=C(O)[C@@]3(O)C(=O)C1=C2O`, the Potency entry is “inactive”.

`Nc1ccc([N+](=O)[O-])cc1O`: the Potency was 39.5 µM (active).

On to `CC12C(=O)OC(=O)C1(C)C1CCC2O1` (stereo not drawn), for which the Potency is 3.85 µM (active).

As to `CNCCCC1c2ccccc2C=Cc2ccccc21`, the Potency was 24.3 µM (active).

As to `CCn1c(-c2nonc2N)nc2cnc(Oc3cccc(NC(=O)c4ccc(OCCN5CCOCC5)cc4)c3)cc21`, the Potency is 8.63 µM (active).

For the compound `COc1cc2c(cc1OC)CC(=O)N(CCCN(C)C[C@H]1Cc3cc(OC)c(OC)cc31)CC2`, the Potency entry is “inactive”.

As to `Cc1cccc(-c2[nH]c(C(C)(C)C)nc2-c2ccc3c(c2)OCO3)n1`, the Potency is 4.85 µM (active).

In the case of `CCC[C@H](N[C@@H](C)C(=O)N1[C@@H]2CCCC[C@H]2C[C@H]1C(=O)O)C(=O)OCC`, the Potency result is “inactive”.

Consider `O=C1c2ccccc2-n2c1nc1ccccc1c2=O`, for which the Potency was 3.85 µM (active).

Take `CCC(C)c1nccnc1OC` (stereo not drawn): the Potency result is “inactive”.

`C=C(C)[C@H]1Cc2c(ccc3c2O[C@@H]2COc4cc(OC)c(OC)cc4[C@@H]2C3=O)O1`: the Potency is 0.193 µM (active).

For `O=c1ccc2ccc(O)c(O)c2o1`, the Potency result was “inactive”.

With `CCOC(=O)OCC/C(SC(=O)OCC)=C(\C)N(C=O)Cc1cnc(C)nc1N`, the Potency entry is “inactive”.

For `Cc1ccc2c(c1)C1CN(C)CCC1N2` (stereo not drawn), the Potency entry was “inactive”.

For `O=c1[nH]c2ccccc2n1C1CCN(CCCC(c2ccc(F)cc2)c2ccc(F)cc2)CC1`, the Potency entry is “inactive”.

Turning to `Fc1ccc(CNc2ncnc3ccc(F)cc23)cc1`, the Potency was 15.3 µM (active).

Turning to `CO/C=C(/C(=O)OC)c1ccccc1Oc1cc(Oc2ccccc2C#N)ncn1`, the Potency was 31.4 µM (active).

For the compound `Clc1nccc2c1ccc1ccccc12`, the Potency result was “inactive”.

As for `Oc1cc(Cl)ccc1Oc1ccc(Cl)cc1Cl`, the Potency was 39.5 µM (active).

Regarding `Cn1cc(-c2ccncc2)c(-c2ccc(OCc3ccc4ccccc4n3)cc2)n1`, the Potency was 21.7 µM (active).

For the compound `CCCCC[C@H](O)/C=C/C=C/C/C=C\CCCC(=O)O`, the activity change, negative = decreased viability is 20.4% [at 0.666 µM].

With `CC[C@@H](C(=O)O)[C@@H]1O[C@@H]([C@@H](C)[C@H](O)[C@H](C)C(=O)[C@H](CC)[C@H]2O[C@]3(C=C[C@@H](O)[C@]4(CC[C@@](C)([C@H]5CC[C@](O)(CC)[C@H](C)O5)O4)O3)[C@H](C)C[C@@H]2C)[C@@H](C)C[C@@H]1C`, the Potency is 1.57 µM (active).

For `CC(C)=CCC/C(C)=C/CC/C(C)=C/CC[C@]1(C)CCc2c(C)c(O)c(C)c(C)c2O1`, the activity change, negative = decreased viability is 6.56% [at 6 µM].
